Measurements: the supplement of paper PMC10849652
Targets with a hit are over-represented here; the source holds about 7,900 in all. About 0.6% of all pairs of compound and target were hits.

compound: c1cn2cc(-c3ccc4cn[nH]c4c3)nc(Nc3ccc(N4CCOCC4)cc3)c2n1 [entospletinib]; experiment: log2 fold change, soluble protein after heating vs DMSO (PISA); higher = thermal stabilisation; K562 cells, 10 uM, 30 min; active = over 0.2 and 3.5 SD of the protein, either way, in both replicates (recomputed)
How it was run: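 K562 cells at 2×10^6 cells/mL were treated for 30 min with 10 μM compound, and aliquots were heated for 3 min over 48°C-58°C before pooling. Extraction used PBS with 0.5% NP-40 at 4°C, and soluble protein was the supernatant after 21,000xg for 90 min, measured by TMTpro 16plex LC-MS/MS with channel sums equalised. Thermal stability values, relative to control samples and from duplicates, are log2 fold changes.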

UniProt P30305, sequence (P30305 whole entry, looked up): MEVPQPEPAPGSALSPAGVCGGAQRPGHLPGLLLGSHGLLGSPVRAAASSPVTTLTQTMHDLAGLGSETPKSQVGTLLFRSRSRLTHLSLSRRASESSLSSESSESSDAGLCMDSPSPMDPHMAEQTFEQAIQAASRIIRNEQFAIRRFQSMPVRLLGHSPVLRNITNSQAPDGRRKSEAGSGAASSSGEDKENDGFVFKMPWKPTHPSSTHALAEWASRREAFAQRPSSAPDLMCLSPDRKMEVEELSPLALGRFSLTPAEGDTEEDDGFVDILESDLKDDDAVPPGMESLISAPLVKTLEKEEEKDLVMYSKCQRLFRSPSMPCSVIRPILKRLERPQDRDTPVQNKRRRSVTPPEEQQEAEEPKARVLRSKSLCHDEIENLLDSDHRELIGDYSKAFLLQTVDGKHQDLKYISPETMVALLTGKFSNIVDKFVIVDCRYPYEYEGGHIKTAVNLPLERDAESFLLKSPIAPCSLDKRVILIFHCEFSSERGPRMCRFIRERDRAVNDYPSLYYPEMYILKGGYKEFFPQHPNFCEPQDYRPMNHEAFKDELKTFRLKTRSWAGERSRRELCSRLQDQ
UniProt Q5T6V5, sequence (Q5T6V5 whole entry, looked up): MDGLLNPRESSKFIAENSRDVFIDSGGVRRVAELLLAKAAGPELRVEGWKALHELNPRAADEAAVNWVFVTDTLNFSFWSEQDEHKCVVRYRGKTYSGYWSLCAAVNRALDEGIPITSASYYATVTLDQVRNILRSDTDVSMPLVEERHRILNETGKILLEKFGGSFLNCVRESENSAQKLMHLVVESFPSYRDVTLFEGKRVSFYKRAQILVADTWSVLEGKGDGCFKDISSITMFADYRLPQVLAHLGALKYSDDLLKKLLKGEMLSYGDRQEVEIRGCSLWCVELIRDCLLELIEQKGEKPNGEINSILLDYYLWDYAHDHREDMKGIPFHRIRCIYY
UniProt P33552, sequence (P33552 whole entry, looked up): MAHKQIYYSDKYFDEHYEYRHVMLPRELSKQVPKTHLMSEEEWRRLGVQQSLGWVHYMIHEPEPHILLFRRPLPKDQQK
UniProt Q5VT25, sequence (Q5VT25 whole entry, looked up): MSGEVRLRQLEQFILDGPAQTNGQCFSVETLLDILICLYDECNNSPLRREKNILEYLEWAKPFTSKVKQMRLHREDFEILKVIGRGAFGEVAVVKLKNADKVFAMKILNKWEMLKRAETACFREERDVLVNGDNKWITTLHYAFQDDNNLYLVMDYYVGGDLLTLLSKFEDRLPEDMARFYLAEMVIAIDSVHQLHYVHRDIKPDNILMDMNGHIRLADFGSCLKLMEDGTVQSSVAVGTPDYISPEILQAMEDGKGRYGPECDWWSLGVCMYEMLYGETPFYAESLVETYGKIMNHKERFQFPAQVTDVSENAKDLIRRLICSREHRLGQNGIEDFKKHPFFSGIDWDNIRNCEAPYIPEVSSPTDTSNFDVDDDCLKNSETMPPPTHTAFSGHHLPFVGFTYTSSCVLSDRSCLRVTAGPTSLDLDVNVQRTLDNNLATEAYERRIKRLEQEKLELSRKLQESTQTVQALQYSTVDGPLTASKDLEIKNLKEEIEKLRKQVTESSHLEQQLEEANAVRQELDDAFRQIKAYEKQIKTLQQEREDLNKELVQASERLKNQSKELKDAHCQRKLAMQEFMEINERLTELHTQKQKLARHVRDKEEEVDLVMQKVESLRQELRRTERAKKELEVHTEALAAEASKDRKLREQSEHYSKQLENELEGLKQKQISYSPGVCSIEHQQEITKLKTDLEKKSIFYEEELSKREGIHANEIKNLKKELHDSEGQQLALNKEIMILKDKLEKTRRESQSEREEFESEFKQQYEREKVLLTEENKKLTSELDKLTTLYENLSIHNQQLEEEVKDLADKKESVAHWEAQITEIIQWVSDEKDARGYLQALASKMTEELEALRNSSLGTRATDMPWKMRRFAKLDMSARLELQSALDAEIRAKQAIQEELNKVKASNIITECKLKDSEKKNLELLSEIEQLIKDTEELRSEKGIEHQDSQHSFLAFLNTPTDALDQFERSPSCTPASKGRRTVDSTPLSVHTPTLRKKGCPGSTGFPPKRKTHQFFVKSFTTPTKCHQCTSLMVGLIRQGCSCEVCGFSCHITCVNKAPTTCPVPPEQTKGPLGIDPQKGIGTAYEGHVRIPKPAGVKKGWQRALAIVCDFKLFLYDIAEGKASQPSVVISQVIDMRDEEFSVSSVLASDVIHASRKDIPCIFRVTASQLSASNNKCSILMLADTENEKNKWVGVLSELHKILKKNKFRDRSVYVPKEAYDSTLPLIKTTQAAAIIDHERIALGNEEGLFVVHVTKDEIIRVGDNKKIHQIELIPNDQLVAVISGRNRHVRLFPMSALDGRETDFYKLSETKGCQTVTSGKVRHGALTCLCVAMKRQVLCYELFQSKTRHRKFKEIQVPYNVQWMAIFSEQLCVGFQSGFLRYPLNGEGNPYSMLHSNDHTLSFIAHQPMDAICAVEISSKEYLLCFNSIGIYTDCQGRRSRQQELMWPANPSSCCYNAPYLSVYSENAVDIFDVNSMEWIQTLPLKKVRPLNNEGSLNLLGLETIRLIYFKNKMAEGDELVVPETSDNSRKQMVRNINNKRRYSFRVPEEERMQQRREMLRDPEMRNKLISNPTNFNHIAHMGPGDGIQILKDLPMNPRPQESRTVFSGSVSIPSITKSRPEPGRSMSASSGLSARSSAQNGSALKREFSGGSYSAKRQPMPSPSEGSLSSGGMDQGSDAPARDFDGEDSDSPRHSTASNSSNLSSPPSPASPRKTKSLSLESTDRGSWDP
UniProt Q9UNS2, sequence (Q9UNS2 whole entry, looked up): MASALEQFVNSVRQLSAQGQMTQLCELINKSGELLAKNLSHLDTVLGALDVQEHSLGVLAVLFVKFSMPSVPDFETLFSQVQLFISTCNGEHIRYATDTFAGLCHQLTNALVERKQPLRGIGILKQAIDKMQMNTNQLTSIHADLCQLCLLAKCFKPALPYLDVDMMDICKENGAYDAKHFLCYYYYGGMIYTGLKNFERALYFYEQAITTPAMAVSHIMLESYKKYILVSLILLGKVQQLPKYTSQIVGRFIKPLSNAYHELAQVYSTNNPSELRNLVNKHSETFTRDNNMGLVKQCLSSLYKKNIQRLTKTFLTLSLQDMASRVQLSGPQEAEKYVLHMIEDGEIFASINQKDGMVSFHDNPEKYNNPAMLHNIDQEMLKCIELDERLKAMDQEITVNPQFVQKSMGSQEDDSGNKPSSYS
UniProt O76031, sequence (O76031 whole entry, looked up): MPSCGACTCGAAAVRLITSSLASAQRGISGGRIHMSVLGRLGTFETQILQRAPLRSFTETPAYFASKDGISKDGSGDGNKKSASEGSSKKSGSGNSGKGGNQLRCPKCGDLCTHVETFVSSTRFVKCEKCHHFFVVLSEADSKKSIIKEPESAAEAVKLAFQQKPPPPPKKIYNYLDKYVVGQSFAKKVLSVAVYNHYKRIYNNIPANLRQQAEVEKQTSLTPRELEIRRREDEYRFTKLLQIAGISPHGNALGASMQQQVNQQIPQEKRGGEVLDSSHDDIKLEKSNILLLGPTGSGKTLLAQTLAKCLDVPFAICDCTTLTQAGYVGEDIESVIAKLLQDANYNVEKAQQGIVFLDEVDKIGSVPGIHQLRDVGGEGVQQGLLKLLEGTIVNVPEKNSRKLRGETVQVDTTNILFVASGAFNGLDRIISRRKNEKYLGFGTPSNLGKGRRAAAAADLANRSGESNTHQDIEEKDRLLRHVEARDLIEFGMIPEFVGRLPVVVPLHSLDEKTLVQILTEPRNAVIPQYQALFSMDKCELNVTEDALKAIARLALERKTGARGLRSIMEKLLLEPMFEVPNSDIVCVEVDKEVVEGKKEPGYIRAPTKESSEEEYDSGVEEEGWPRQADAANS
UniProt A8MTT3, sequence (A8MTT3 whole entry, looked up): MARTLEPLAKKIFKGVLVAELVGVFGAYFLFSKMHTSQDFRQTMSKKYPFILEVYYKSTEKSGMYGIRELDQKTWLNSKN
UniProt P42575, sequence (P42575 whole entry, looked up): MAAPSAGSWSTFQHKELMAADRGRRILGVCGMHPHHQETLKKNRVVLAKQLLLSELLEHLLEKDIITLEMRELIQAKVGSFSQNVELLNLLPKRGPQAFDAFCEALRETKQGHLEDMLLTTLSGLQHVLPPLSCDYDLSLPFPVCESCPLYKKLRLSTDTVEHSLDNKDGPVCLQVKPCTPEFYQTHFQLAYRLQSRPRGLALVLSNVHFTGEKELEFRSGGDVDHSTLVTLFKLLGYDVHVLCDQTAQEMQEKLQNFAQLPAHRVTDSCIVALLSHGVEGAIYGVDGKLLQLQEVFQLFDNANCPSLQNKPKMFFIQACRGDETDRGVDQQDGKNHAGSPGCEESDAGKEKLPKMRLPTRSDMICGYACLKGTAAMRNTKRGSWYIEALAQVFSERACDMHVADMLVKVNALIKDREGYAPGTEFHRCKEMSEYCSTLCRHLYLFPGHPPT
UniProt A6NHX0, sequence (A6NHX0 whole entry, looked up): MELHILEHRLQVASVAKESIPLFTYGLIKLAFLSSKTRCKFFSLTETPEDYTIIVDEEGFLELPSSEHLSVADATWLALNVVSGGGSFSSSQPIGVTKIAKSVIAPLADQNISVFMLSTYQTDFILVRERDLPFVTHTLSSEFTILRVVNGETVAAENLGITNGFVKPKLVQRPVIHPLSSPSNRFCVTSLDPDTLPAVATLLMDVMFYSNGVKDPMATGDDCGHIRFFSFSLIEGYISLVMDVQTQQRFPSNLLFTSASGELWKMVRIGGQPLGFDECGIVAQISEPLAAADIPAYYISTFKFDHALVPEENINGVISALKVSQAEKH
UniProt Q9Y2V0, sequence (Q9Y2V0 whole entry, looked up): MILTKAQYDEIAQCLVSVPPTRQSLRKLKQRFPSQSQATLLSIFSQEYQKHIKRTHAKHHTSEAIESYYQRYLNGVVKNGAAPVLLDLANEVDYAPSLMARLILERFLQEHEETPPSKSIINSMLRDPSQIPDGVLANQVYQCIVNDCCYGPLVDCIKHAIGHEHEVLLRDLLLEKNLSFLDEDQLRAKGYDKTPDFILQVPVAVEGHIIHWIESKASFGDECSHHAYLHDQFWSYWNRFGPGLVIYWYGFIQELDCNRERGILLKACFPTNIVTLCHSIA

log2 fold change, inactive:
CNN2 (UniProt Q99439) -0.011
CLPX (UniProt O76031) -0.002
CES2 isoform 4 (UniProt O00748) 0.02
CASP2 (UniProt P42575) -0.004
CDC42BPA isoform 6 (UniProt Q5VT25) 0.112
CDC42SE1 (UniProt Q9NRR8) 0.141
CNOT7 (UniProt Q9UIV1) 0.122
CLASP2 (UniProt O75122) -0.003
CRKL (UniProt P46109) 0.014
CCDC82 (UniProt Q8N4S0) 0.021
CAMKK2 (UniProt Q96RR4) 0.011
CLUH, A0A494C0R8 0.119
CDC25B isoform 4 (UniProt P30305) -0.013
CHERP (UniProt Q8IWX8) 0.026
C6orf120 (UniProt Q7Z4R8) -0.013
CDC37L1 (UniProt Q7L3B6) 0.042
CTBS (UniProt Q01459) 0.049
CMTR1 (UniProt Q8N1G2) -0.016
CCDC9 (UniProt Q9Y3X0) 0.115
COPS8 (UniProt Q99627) 0
CLTB (UniProt P09497) -0.025
COPS3 (UniProt Q9UNS2) 0.011
CDK12 (UniProt Q9NYV4) 0.058
CEBPZOS (UniProt A8MTT3) 0.203
CCNDBP1 (UniProt O95273) 0.029
C15orf41 (UniProt Q9Y2V0) 0.032
C9orf64 (UniProt Q5T6V5) 0.009
COX5A (UniProt P20674) 0.132
CETN3 (UniProt O15182) 0.025
CDK4 (UniProt P11802) -0.069
CKS2 (UniProt P33552) 0.04
COQ7 (UniProt Q99807) 0.026
CASTOR2 (UniProt A6NHX0) -0.104
CCZ1 (UniProt P86791) 0.039
C19orf53 (UniProt Q9UNZ5) 0.099
COMMD1 (UniProt Q8N668) -0.013
CFAP47 (UniProt Q6ZTR5) -0.052
